Measurements: PubChem BioAssay (NCI)
About 79,000 compounds went through this panel and 15% of them were active in at least one assay; those are over-represented in the sample as a whole. Unmarked numbers belong to inactive results. Calls of active or inactive are those of the source. Rule as the data show it: active = growth inhibition above about 70%; inactive = the rest.

What was measured:
[1] = NCI Yeast Anticancer Drug Screen. Data for the rad50 strain (AID 155);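 also: 0% = growth of vehicle-only cultures of the same strain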; settings: S. cerevisiae rad50 strain growth inhibition, hits give high values
Procedure, shortened: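 Cells are treated with compound, grown, and their growth is then scored against vehicle-only cultures of the same repair-deficient yeast strain.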

[2] = NCI Yeast Anticancer Drug Screen. Data for the mec2-1 strain (AID 157); settings: S. cerevisiae mec2-1 strain, hits give high values
Procedure, shortened: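 Using mec2-1 yeast: add compound, measure growth, express inhibition versus vehicle-treated cultures.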

[3] = NCI Yeast Anticancer Drug Screen. Data for the sgs1 mgt1 strain (AID 161);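 also: 0% = growth of cultures given vehicle only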; settings: S. cerevisiae sgs1 mgt1 strain, hits give high values
Procedure, shortened: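 This yeast growth screen uses a strain with defined DNA-repair lesions; compound-treated growth is compared with vehicle-treated growth.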

[4] = NCI Yeast Anticancer Drug Screen. Data for the cln2 rad14 strain (AID 165);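 also: 0% = growth equal to vehicle treated cultures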; settings: S. cerevisiae cln2 rad14 strain, hits give high values
Procedure, shortened: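 Yeast strain cln2 rad14, bearing defects in cell cycle control and DNA repair, serves as the test system; values reflect growth inhibition compared with vehicle.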

[5] = NCI Yeast Anticancer Drug Screen. Data for the bub3 strain (AID 167); settings: S. cerevisiae bub3 mutant strain, hits give high values
Procedure, shortened: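 Part of a panel of yeast mutants defective in DNA damage repair or cell cycle regulation. Each strain is grown with compound, and inhibition is calculated relative to solvent-treated cultures.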

[6] = NCI Yeast Anticancer Drug Screen. Data for the mlh1 rad18 strain (AID 175); settings: S. cerevisiae mlh1 rad18 strain growth inhibition, hits give high values
Procedure, shortened: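 Steps: expose repair-defective yeast to compound; measure growth; express inhibition against vehicle-treated controls.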

[7] = at 5.0 µM (retest, dose inferred, filed as 0.5)
[8] = at 50.0 µM (retest, dose inferred, filed as 5.0)

Row | SMILES | growth inhibition [1, 7] | growth inhibition [1, 8] | growth inhibition ([1]; at 50.0 µM) | growth inhibition [2, 7] | growth inhibition [2, 8] | growth inhibition ([2]; at 50.0 µM) | growth inhibition [3, 7] | growth inhibition [3, 8] | growth inhibition ([3]; at 50.0 µM) | growth inhibition [4, 7] | growth inhibition [4, 8] | growth inhibition ([4]; at 50.0 µM) | growth inhibition [5, 7] | growth inhibition [5, 8] | growth inhibition ([5]; at 50.0 µM) | growth inhibition [6, 7] | growth inhibition [6, 8] | growth inhibition ([6]; at 50.0 µM)
1 | COC(=O)CCCC(=O)NC1=C(Nc2ccccc2)C(=O)c2ccccc2C1=O | 27% | 72% (active) | 45.5% | 15% | 41% | 14.5% | 22% | 50% | 52.2% | 15% | 24% | 38.6% | 33% | 67% | 61% | 23% | 60% | 16.3%
2 | O=[N+]([O-])c1ccccc1OS(=O)(=O)c1ccccc1 | 0% | -2% | -2.5% | -12% | -8% | -1.1% | 4% | 20% | -0.45% | -25% | 36% | 6.4% | -4% | 6% | 14.3% | -6% | 3% | 0.65%
3 | Oc1ccc(O)c2c(O)c3ccccc3c(O)c12 | 24% | 86% (active) | 76.7% (active) | 15% | 77% (active) | 50.4% | 10% | 85% (active) | 80.5% (active) | 15% | 58% | 30.9% | 3% | 82% (active) | 65.7% | 20% | 94% (active) | 78.9% (active)
4 | O=[N+]([O-])c1ccc(C2=C[P+](c3ccccc3)(c3ccccc3)C=C(c3ccccc3)O2)cc1 | 29% | 97% (active) | 91% (active) | 21% | 98% (active) | 90.4% (active) | 18% | 99% (active) | 85.2% (active) | 30% | 98% (active) | 86.4% (active) | 45% | 98% (active) | 92.2% (active) | 22% | 97% (active) | 92.2% (active)
5 | Cc1cnc(C#N)c(C#N)n1 | 2% | 10% | 35.6% | -1% | 8% | 5.9% | 2% | 7% | 9.95% | 0% | 7% | 12.2% | -1% | -1% | 13.2% | -3% | 3% | 18.1%
6 | OCC1CC[N-]CC1.OCC1CC[N-]CC1.[Cl][Pt+2]([Cl])([Cl])[Cl] | 24% | 99% (active) | 98.4% (active) | 5% | 97% (active) | 92.6% (active) | 33% | 98% (active) | 96.8% (active) | 15% | 98% (active) | 92.3% (active) | 6% | 99% (active) | 96.2% (active) | 40% | 98% (active) | 82.5% (active)
7 | CN1CCC(/C=C/c2cccc3ccccc23)CN1 (configuration not stated) (tested in a mixture with another compound) | 1% | 93% (active) | 71.5% (active) | 18% | 71% (active) | 71.3% (active) | -1% | 91% (active) | 79.3% (active) | 3% | 27% | 23.2% | -4% | 52% | 35.9% | -1% | 95% (active) | 81.3% (active)
8 | CCCCN(CCCC)CCCC(O)c1c2ccc(Cl)cc2nc2ccc(OC)cc12 (configuration not stated) | 1% | 24% | 18.1% | -1% | 5% | 30% | 26% | 11% | 18.9% | -3% | 0% | 25.6% | 3% | 10% | 47.8% | 3% | 23% | 70.7% (active)
9 | CC(=O)OC1C2C3C(C=CC2[C@H]1OC(C)=O)C1C3C=CC2C1C(OC(C)=O)[C@@H]2OC(C)=O (some centres not stated) | 3% | 14% | 18.4% | -1% | 21% | 11.8% | -173% | 11% | 5.2% | -2% | 13% | 14.3% | -2% | 4% | -1.9% | 12% | 30% | 12.9%
10 | COC12CC(=O)C(C(C)=O)=C(O)C1(C)c1c(OC(C)=O)c(C)c(O)c(C(C)=O)c1O2 (configuration not stated) | 17% | 57% | 45.1% | 14% | 63% | 52.3% | 31% | 73% (active) | 19.2% | 19% | 50% | 41% | 62% | 92% (active) | 43.5% | 19% | 64% | 92.8% (active)
11 | O=C1c2ccccc2CCC1C(O)(C(F)(F)F)C(F)(F)F (configuration not stated) | 19% | 13% | -5.3% | 16% | 7% | -3.6% | 22% | 7% | -35.8% | 4% | 11% | 10.9% | -12% | 1% | 31.6% | 22% | 20% | -11.3%
12 | Oc1cc(Cl)cc2c1-c1ccc(Cl)cc1C2O (configuration not stated) | 9% | 97% (active) | 95.2% (active) | 6% | 98% (active) | 91.2% (active) | -4% | 97% (active) | 96.3% (active) | 28% | 97% (active) | 81.8% (active) | 31% | 97% (active) | 93.8% (active) | 20% | 98% (active) | 95.5% (active)
13 | O=Cc1c(O)ccc2ccccc12.[Cu+2] | -27% | 95% (active) | 99.3% (active) | -2% | 47% | 99.2% (active) | -7% | 97% (active) | 99.2% (active) | -19% | 42% | 99% (active) | -54% | 94% (active) | 98.8% (active) | -14% | 97% (active) | 99.2% (active)
14 | CN(C)CCCSc1c2ccccc2nc2cc(NCC(=O)Nc3ccccc3-c3ccccc3NC(=O)CNc3ccc4c(SCCCN(C)C)c5ccccc5nc4c3)ccc12 | 53% | 98% (active) | 90.6% (active) | 38% | 99% (active) | 92.5% (active) | 32% | 98% (active) | 93.3% (active) | 30% | 63% | 78.3% (active) | 39% | 98% (active) | 91.5% (active) | 41% | 98% (active) | 90.7% (active)
15 | CCSC1(SCC)C(=O)OC2=C(CCCC2)C1N1CCOCC1 (configuration not stated) | 1% | 21% | 34.1% | 2% | 12% | 14.2% | 0% | 18% | 0.35% | -2% | 31% | 34.9% | -4% | 11% | 13.3% | -1% | 24% | 15.6%
16 | CN(C)CC1CCC2=C(C1=O)C(c1ccc(Cl)c(Cl)c1)C1=C(CCC(CN(C)C)C1=O)O2 (configuration not stated) | 14% | 11% | 75.5% (active) | -4% | -13% | 49.9% | -5% | 19% | 47.6% | 6% | -3% | -17.2% | -5% | 2% | 3.75% | 4% | 1% | 48.5%
17 | CCn1c2ccccc2c2ccc(C3C(C(=O)OC)=C(C)NC(C)=C3C(=O)OC)cc21 | -3% | 8% | 79.4% (active) | -14% | 14% | 76% (active) | -2% | 9% | 80.8% (active) | -14% | 26% | 83.2% (active) | -6% | 15% | 85% (active) | 1% | 8% | 85% (active)
18 | Cc1c(Cl)cccc1NC(=O)/C(Cl)=C(\Cl)C(=O)O | -1% | 33% | 99.5% (active) | -1% | 41% | 99.8% (active) | 1% | 74% (active) | 99.7% (active) | 1% | 3% | 99.3% (active) | -3% | 18% | 99.7% (active) | -6% | 39% | 99.5% (active)
19 | COc1cc(/C=C2/C(=O)N(C(=O)c3ccccc3O)N=C2C)cc(OC)c1OC | -14% | 23% | 64% | 9% | 35% | 16.6% | -8% | 28% | 36.5% | -4% | 26% | 26.4% | 12% | 80% (active) | 77.1% (active) | 20% | 61% | 39.2%
